Screens as filed in PubChem.
Shown are actives, neighbours in structure and some others; about 1.5% of the full set was active somewhere.
CRFR2-BP antag: antagonists of CRF-BP/CRF-R2 complex, primary screen, cell-based, HEK293, calcium dye fluorescence, uHTS | CRF-induced calcium fluorescence | AID 588475, 2011 | hit rate 0.59% among 350,000 | inhibition, % at 11.8 µM;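 active means inhibition of the ligand-induced calcium signal above about 50% at the single tested concentration, limit read from the data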
CRFR2-BP ag: agonists of CRF-BP/CRF-R2 complex, primary screen, cell-based, HEK293, calcium dye fluorescence, uHTS; CRF-binding protein / CRF receptor 2 complex (human); calcium dye fluorescence (FLIPR); percent of saturating CRF peptide response; activation, % at 13.2 µM; hit rate 0.46% among 350,000; AID 588473, 2011;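 active means activation of at least 50%, plus an integration ratio under a set limit after plate pattern correction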
NTR1 ag: agonists of human NTR1, primary screen, imaging, U2OS cells, beta-arrestin-GFP, high content | Neurotensin receptor type 1 (Homo sapiens), P30989 | NTR1-U2OS beta-arrestin-GFP spot imaging, agonist mode | activation, % at 20 µM | hit rate 0.17% among 330,000 | AID 493036, 2011;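 active means activation at or above 40% of the spot to cytoplasm intensity ratio, with at least 20 cells analyzed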
Target sequence (P30989 whole entry, looked up): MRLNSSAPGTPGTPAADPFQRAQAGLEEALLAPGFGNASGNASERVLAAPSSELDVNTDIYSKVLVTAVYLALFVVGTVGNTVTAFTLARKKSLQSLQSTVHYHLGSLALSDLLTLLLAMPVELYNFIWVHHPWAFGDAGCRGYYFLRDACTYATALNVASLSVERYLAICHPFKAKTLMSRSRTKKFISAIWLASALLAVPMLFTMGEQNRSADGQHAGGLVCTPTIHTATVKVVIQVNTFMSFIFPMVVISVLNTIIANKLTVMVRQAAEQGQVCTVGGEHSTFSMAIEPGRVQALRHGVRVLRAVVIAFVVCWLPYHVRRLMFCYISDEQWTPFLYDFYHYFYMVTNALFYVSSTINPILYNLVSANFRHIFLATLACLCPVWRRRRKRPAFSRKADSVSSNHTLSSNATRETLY
V-ATPase pHluor: regulators of yeast V-ATPase proton pumping, primary screen, pHLuorin cytosolic pH fluorescence. S. cerevisiae. response, % at 10 µM. hit rate 0.37% among 350,000; in the data active means response mostly above about 7.3%, no sharp cut-off; inactive means mostly below about 5.4%; further: actives read high
Large screens that a line does not name were inactive.

O=C(Nc1cc(Cl)cc(Cl)c1)c1coc(=O)c(Br)c1	CRFR2-BP antag 71
Cc1cc(C)cc(NS(=O)(=O)c2ccc3[nH]cc(C(=O)N4CCc5ccccc54)c(=O)c3c2)c1	CRFR2-BP ag 61
CCCC(=O)Nc1ccc(-c2nc3cc(C)c(C)cc3o2)c(O)c1	CRFR2-BP antag 75
CCN(CC(=O)Nc1c(F)cccc1F)C(=O)c1cccc(S(=O)(=O)NCc2ccccc2)c1	none
CC(=O)c1cc(F)c(N2CCN(C(=O)C(C)(C)C)CC2)cc1C	CRFR2-BP antag 74
Cc1cc(NC(=O)CN2C(=O)N(C)C3(CCCCC3)C2=O)ccc1Br	none
Cc1ccc(OCC(=O)N2CCN(S(=O)(=O)c3ccc(Cl)cc3)CC2)c([N+](=O)[O-])n1	none
CC(C)CC(NC(=O)/C(=C\c1ccco1)NC(=O)c1ccco1)C(=O)O (stereo unspecified)	none
Cc1cccc(NC(=S)NC(=O)Cc2ccccc2)c1C	CRFR2-BP ag 71
O=S(=O)(c1ccccc1)N1N=C(c2ccc(Br)cc2)CC1c1ccco1 (stereo unspecified)	none
COc1ccc(-c2csc(NC(=O)CSc3nc(C)cs3)n2)cc1	none
O=C(CCN1C(=O)C2CC=CCC2C1=O)NC1CCCCC1 (stereo unspecified)	none
COc1cccc(C(=O)Nc2cc(C(=O)NCc3ccc(C)cc3)ccc2N2CCC3(CC2)CC(c2cccc(Br)c2)=NO3)c1	CRFR2-BP antag 65.8
O=C(C1CCN(S(=O)(=O)c2cccnc2)CC1)N1CCCCC1	none
COc1ccc(CC(=O)N/N=C(\C)c2ccc(Br)s2)cc1	CRFR2-BP antag 82.8
Cc1cccc2cc(/C=N/NC(=O)c3ccccc3O)c(Cl)nc12	CRFR2-BP ag 55.1
Cc1ccc(NC(=O)C2CC2c2ccccc2)c([N+](=O)[O-])c1 (stereo unspecified)	none
CC(=O)Nc1ccc(NC(=O)c2ccccc2S(=O)(=O)c2ccc([N+](=O)[O-])cc2)cc1	none
O=C(Cn1nnc(-c2cccs2)n1)NNC(=O)c1ccccc1Cl	none
Cc1ccccc1C(=O)NN1C(=O)CSC1=S	none
CC(C)n1nc(C(=O)Nc2cccc(S(=O)(=O)N3CCOCC3)c2)c2ccccc2c1=O	none
CC(Oc1ccc(Br)cc1)C(=O)Nc1ccc(S(=O)(=O)NC2=NCCCCC2)cc1 (stereo unspecified)	CRFR2-BP ag 81 (no result: NTR1 ag)
COc1ccc(CNC(=S)Nc2cccc(C)c2C)cc1	CRFR2-BP antag 52
CC1CCCN(C(=O)COC(=O)COc2ccc(C#N)cc2)C1 (stereo unspecified)	none
Cc1ccc2c(nc3s/c(=C/c4cccs4)c(=O)n32)c1C	none (no result: NTR1 ag)
CC(C)(C)OC(=O)[C@H](Cc1ccccc1)NC(=O)c1ncn2c1c(=O)[nH]c1ccc(Br)cc12	none (no result: NTR1 ag)
COc1ccc(/C=C/c2ccccc2)cc1[C@H]1[C@H]2C=CC[C@@H](C)[C@@H]2C(=O)N1Cc1ccccc1	none
COc1cc(C2CC(=O)C3=C(C2)Nc2ncnn2C3c2cccs2)cc(OC)c1OC (stereo unspecified)	none
CCSc1nnc(NC(=O)C(C)(C(F)(F)F)C(F)(F)F)s1	none
C=C1C(C(=O)Nc2ccccc2)C1C(=O)Nc1ccccc1 (stereo unspecified)	CRFR2-BP antag 59.5
CC(C)OC(=O)CCCNc1ccc([N+](=O)[O-])cc1[N+](=O)[O-]	none
O=C1N/C(=N/N=C/c2ccc(F)cc2)SC1c1ccccc1 (stereo unspecified)	CRFR2-BP antag 52.3
COc1ccc(S(=O)(=O)N2CCCN(CC(=O)Nc3cc(NC(C)=O)ccc3OC)CC2)cc1	none
O=C(COC(=O)c1cc(Cl)ccc1O)Nc1cc(C(F)(F)F)ccc1N1CCOCC1	none
CCC1(C2=CCCCC2)C(=O)NC(=S)N=C1N (stereo unspecified)	none (no result: NTR1 ag)
COCCCNC(=O)C(=O)Nc1cc2c3c(c1)CCN3C(=O)CC2	none
Cc1ccc(S(=O)(=O)N2CCCCCC2)cc1[N+](=O)[O-]	CRFR2-BP antag 58.1
CCOc1ccc(CCNC(=O)C2CC(=O)N(c3ccc4c(c3)OCCO4)C2)cc1OCC (stereo unspecified)	none
Cc1ccc2c(nc3s/c(=C\c4ccc(-c5ccccc5C(=O)O)o4)c(=O)n32)c1C	CRFR2-BP ag 126
CC[C@@]12C(=O)N(c3ccc(C)cc3)C(=O)N1[C@H](c1ccc(Br)cc1)[C@@H]1C(=O)N(C(C)(C)C)C(=O)[C@@H]12	none
CC[n+]1c(/C=C/C=C/N(C(C)=O)c2ccccc2)sc2cc(OC)ccc21	CRFR2-BP ag 146 (no result: NTR1 ag, V-ATPase pHluor)
CC(NC(=S)NCCCN1CCOCC1)C12CC3CC(CC(C3)C1)C2 (stereo unspecified)	none
COCCn1c(-c2ccsc2)nc2c1c(=O)[nH]c(=O)n2CC(C)C	CRFR2-BP antag 51
Cc1ccc(NC(=O)c2cccc(S(=O)(=O)Nc3c(C)n(C)n(-c4ccccc4)c3=O)c2)cc1C	none (no result: NTR1 ag, V-ATPase pHluor)
CCOC(=O)C1=NN(C(=O)Cc2ccccc2)C(O)(c2ccc(Cl)cc2)C1 (stereo unspecified)	none
Cc1ccc(-n2nc3c(=O)n(CC(=O)NCc4cccs4)nc(C)c3c2C)cc1	CRFR2-BP antag 64
Cc1ccc(CN2C(=O)NC(Cc3c[nH]c4ccccc34)C2=O)cc1 (stereo unspecified)	none
COCCn1c(SCc2nnc(-c3ccccc3)o2)nc2sc3c(c2c1=O)CCC3	CRFR2-BP antag 54.8 (no result: NTR1 ag)
COc1ccc(N2C(=O)CSC23C(=O)N2c4c(cccc43)C(C)=CC2(C)C)cc1 (stereo unspecified)	CRFR2-BP antag 84
CCN1C(=O)/C(=C/C=C2/SCCN2C)SC1=S	CRFR2-BP ag 59
COc1ccc(-c2cc3nc(C4CCN(C(=O)OC(C)(C)C)CC4)c(C(=O)O)cn3n2)cc1	CRFR2-BP antag 52
CC1CCN(C(=O)C2CCN(S(=O)(=O)c3cccs3)CC2)CC1	CRFR2-BP antag 105.6
CC1CCC(NC(=O)CCN2C(=O)C3CC=CCC3C2=O)CC1 (stereo unspecified)	CRFR2-BP antag 106.3
O=C1S/C(=C/c2ccc(N3CCOCC3)o2)C(=O)N1Cc1ccc(F)cc1	CRFR2-BP ag 114
O=C(O)c1ccc(-c2nc(-c3ccc(Cl)cc3)cs2)cc1	CRFR2-BP antag 53.3 (no result: NTR1 ag)
CCc1ccc(N2CN(Cc3cccnc3)CNC2=S)cc1	none
COc1ccc(-n2c(C)cc(/C=C3\SC(=S)N(Cc4ccco4)C3=O)c2C)cc1	none (no result: NTR1 ag)
CCOC(=O)c1cc(NC(=O)Nc2cc(C)ccn2)c(C)nc1C	CRFR2-BP antag 113.3
COc1ccc(CC(=O)NC(=S)Nc2cccc(CO)c2)cc1	none
CC(=O)Nc1cc(C(N)=O)c(Cl)cc1Cl	CRFR2-BP antag 72.3
O=C(OCCN1C(=O)c2cccc3c(N4CCOCC4)ccc(c23)C1=O)c1ccccc1Cl	CRFR2-BP ag 170.1 (no result: NTR1 ag)
Cc1nc(-n2[nH]c3c(c2=O)CCCC3)[nH]c(=O)c1Cc1ccccc1	CRFR2-BP ag 58.0
CNc1c2cccc(C)c2nc2c(C(=O)NCCN(C)C)cccc12	CRFR2-BP ag 53.8 (no result: NTR1 ag)
